Screening data: PubChem, National Center for Advancing Translational Sciences (NCATS)
IP6K1 inhibitor: blocks human inositol hexakisphosphate kinase 1. Q92551. IP6K1 kinase, ADP-Glo luminescence, 2 h; stronger effect = lower value. actives 0.81% (n = 140,000). activity change, % (series mostly up to about 58 µM). AID 1645851; in the data active = activity change below about -25%; note: % is set by controls: 0 for no effect and ±100 for the full control effect
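ADP-Glo luminescence measures ADP made by human IP6K1 during a 2 h RT reaction with ATP/IP6 (mix at 1.3 mM/130 uM); top library doses 57.5 and 19.1 uM final.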
SNCA expr inhib: reduces expression of the alpha-synuclein gene; Potency, µM (highest dose often 57.2 µM), for inactives: at the highest dose activity change, negative = inhibition, usual class: inhibitors; AID 1671194; HEK-293 SNCA-luciferase knock-in, luminescence, 24 h; actives 0.17% (n = 140,000);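 note: potency is the fitted concentration of half-maximal effect; plate controls were DMSO cells for no effect and cell-free wells for full effect; nearly all actives have a fitted effect of over 45% in size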
KDM5B inh: blocks human KDM5B histone demethylase activity | actives 2.6% (n = 220,000) | KDM5B demethylase, FDH-coupled NADH fluorescence (FDH is formaldehyde dehydrogenase) | AID 1347165 | Potency, µM (highest dose often 57.7 µM), usual class: inhibitors; note: potency is the fitted concentration of half-maximal effect; 0% is about no effect; nearly all actives have a fitted effect of over 70% in size
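Coupled FDH/NAD⁺ fluorescence readout. KDM5BΔAP 200 nM final; compound titration, 10 min RT preincubation; substrate mix 12.5 µM H3K4me3, 25 µM 2-OG, 50 µM Fe(II), 100 µM ascorbate, 0.25 mM NAD⁺, 0.25 U/mL FDH; ΔRFU over 30 min.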
HEK293 viab: reduces viability of HEK-293 SNCA reporter cells; HEK-293-SNCA-luc viability, GF-AFC fluorescence, 24 h; Potency, µM (top dose mostly 57.1 µM), inactives show at the top dose activity change, negative = cytotoxicity, usual class: cytotoxic; AID 1671193; actives 0.12% (n = 150,000);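 note: potency is the fitted concentration of half-maximal effect; 0% = DMSO-treated cells and -100% = medium-only wells without cells; nearly all actives have a fitted effect of over 30% in size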
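HEK-293-SNCA-luc cells (1500/well) plated 24 h, then exposed 24 h to a dilution series; GF-AFC added 30 min at 37C, fluorescence 405/540 nm; normalised to medium-only and DMSO wells, Hill fit.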
The depositor's hits bear a star; i = inactive; ? = inconclusive; · = no result shown; ! = a repeat was not active; [ ] = another dose, or the depositor's remark. A selection: hits, their analogues and other compounds. The true share with any hit is near 2.9%. Unless noted, calls come from the whole dose curve; as a rule, active = well fitted curve in the direction sought with a large enough effect; inconclusive = small, poorly fitted or top-dose-only effect, or another doubt; inactive = no such curve, though single readings can be large; an effect the other way counts as inactive or inconclusive.

SMILES	IP6K1 inhibitor	SNCA expr inhib	KDM5B inh	HEK293 viab
Oc1ccc(-c2nc(-c3ccc(F)cc3)c(-c3ccncc3)[nH]2)cc1	·	1.36µM*!	·	?
O=C(NCc1cnccn1)c1ccc(-c2ncc3cnc(C4=CCOCC4)cn23)cc1	-8.9	-9.0%[87.6 µM]	35.5µM*	3.9%[87.6 µM]
CCOc1ccc(-c2ccnc(N3CCNC(C)C3)n2)cc1C(=O)O (centres undefined)	4.4	?	28.2µM*	2.9%
CC(C)NC(=O)N[C@H]1C[C@H]2C(=O)NC[C@@H](CCC(=O)N3CCN(c4ccccn4)CC3)N2C1	0.5	2.2%	25.1µM*	-3.2%
COc1cc(F)ccc1-c1cc(C(=O)NCc2c(C)cc(C)[nH]c2=O)c2c(c1)ncn2C	-1.3	?	?	-16.3%[87.6 µM]
CCOCCNC(=O)C1CCCN(Cc2cccc(-c3ccc(F)cc3F)c2)C1 (centres undefined)	4.2	10.4%	·	3.9%
Cc1ccc(CNC(=O)c2ccc3c(c2)CN(Cc2ccc(C)o2)CCO3)cc1	21.4	7.6%	·	-6.0%
CC(=O)Nc1ccc(-c2ccc(=O)n3c2[C@@H]2C[C@@H](CN(S(=O)(=O)c4ccc(Cl)cc4)C2)C3)cc1	26.5	-9.2%	i	-17.5%
COCc1ccc2c(c1)c(OC(C)(C)C(=O)Nc1ccccn1)nn2Cc1ccccc1	-10.6	-10.1%[87.6 µM]	?	-17.8%[87.6 µM]
CCn1ncc(C(=O)N[C@@H]2CN(c3ncccn3)C[C@H]2CN(C)C)c1C	11.8	-8.7%	25.1µM*	-2.0%
CCCCNC(=O)Cc1csc2nc(C)c(-c3cc(C)n(-c4ccc(F)cc4)n3)c(=O)n12	4.7	-2.4%	28.2µM*	2.9%
Cc1nn(Cc2ccccc2)c(C)c1[C@@H]1C=C[C@@H](NC(=O)c2ccco2)C1	-2.8	9.5%[87.6 µM]	?	-10.5%[87.6 µM]
COc1ccc(OC)c(-c2cc(-c3ccccc3)nc3c(C)noc23)c1	12.4	-15.1%[87.6 µM]	35.5µM*	3.8%[87.6 µM]
COc1ccc(CNC(=O)[C@@H]2Cc3nc[nH]c3CN2C(=O)NC2CCCCC2)cc1	-3.4	34.1%[87.6 µM]	31.6µM*	5.7%[87.6 µM]
COc1ccc2[nH]c(C(=O)NCC(=O)N3CCCCCNC(=O)CC3c3ccccc3)cc2c1 (centres undefined)	-3.7	-5.2%	28.2µM*	-10.3%
C=CCOc1c(OC)ccc2c1CN(Cc1ccccc1)C(=O)CCN2CC(O)COC(C)(C)C (centres undefined)	6.5	·	·	·
CC(=O)c1c(C)nn(CC(=O)N2CCN3C(=O)CN(C)C(=O)C3C2)c1C (centres undefined)	-10.0	5.7%	i	-0.1%
COCCn1c(N2CCC(C)CC2)nc2c1c(=O)[nH]c(=O)n2C	·	·	i	·
CN1CCN(c2cc(-c3cncc(N)c3)nc(N)n2)CC1	15.1	2.4%	20µM*	3.0%
CC(=O)c1cccc(S(=O)(=O)NCCc2csc3nc(-c4ccc(F)cc4)nn23)c1	5.0	-12.4%	i	31.6µM*
CCOc1ccc(-c2ccnc(NC[C@@H]3CCCO3)n2)cc1C(=O)O	-9.7	?	22.4µM*	0.1%
O=C1NC2(CCN(C(=O)OCc3ccccc3)C2)N=C1c1ccccn1 (centres undefined)	3.4	-2.7%	25.1µM*	6.7%
O=C(c1ccccc1)c1ccc(O)cc1	·	·	i	·
Cc1nn2c(c1-c1ccccc1C(C)C)N(Cc1ccc(C(=O)O)cc1)CCC2	26.0	-11.1%[87.6 µM]	i	0.8%[87.6 µM]
O=C(CN1CCN(c2ccc(C(F)(F)F)cn2)CC1)NC1CC1	·	·	i	·
SMILES	IP6K1 inhibitor	SNCA expr inhib	KDM5B inh	HEK293 viab
CCOc1ccccc1CN1CCC([C@@H]2CNC[C@H]2CO)CC1	18.3	25.1µM*	i	7.6%[12.5 µM]
CC(C)NC(=O)c1cc(-c2ccccc2F)cc2c1OCCN2Cc1cccnc1	-15.3	?	22.4µM*	?
CCOC(=O)[C@H]1C[C@]2(CCCCN(CCOC)C2=O)N(C(=O)Cc2cccs2)[C@H]1c1ccco1	-6.1	·	·	·
Cc1noc(C)c1-c1cnc(Nc2ccc(Cl)cn2)c2c1CCO2	-22.4	47.3%[87.6 µM]	28.2µM*	5.8%[87.6 µM]
O=C(NC1CC1)C1CCCN(Cc2cccc(-c3cccs3)c2)C1 (centres undefined)	4.3	-17.6%	·	1.2%
Cc1cc(C)c(CNC(=O)c2cc(-c3ccnn3C)cc3c2OCCN3C)c(=O)[nH]1	-20.5	18.0%[87.6 µM]	35.5µM*	0.9%[87.6 µM]
Cc1cc(C)n(CCC(=O)N2CCCC(c3nnnn3-c3ccccc3)C2)n1 (centres undefined)	7.0	24.2%	·	3.1%
CCCCCNC(=O)Cc1csc2nc(C)c(-c3cc(C)n(-c4cc(F)ccc4C)n3)c(=O)n12	17.2	2.7%	25.1µM*	-15.5%
CC(=O)NC1(C)CCN(Cc2ccc(-c3cccc(C(F)(F)F)c3)cc2)C1 (centres undefined)	24.1	124.4%[87.6 µM]	?	-27.0%[87.6 µM]
COC(=O)[C@@H]1Cc2c([nH]c3ccccc23)[C@@H]2C[C@@H](NCCNC(C)=O)C[C@@H](c3cccc(Cl)c3)N12	-5.1	39.5%	?	-3.1%
COc1cc2c(cc1OC)C(C[C@H]1CN(S(=O)(=O)c3cccs3)CC[C@H]1CC(=O)O)=NCC2	5.6	-26.9%	28.2µM*	6.4%
O=C(Cn1cccc1-c1nc(-c2ccc3c(c2)OCO3)no1)N1CCCc2ccccc21	36.0	18.4%	31.6µM*	?
CN1CCc2nc(NC(=O)CCn3c(=O)oc4ccccc43)sc2C1	·	·	i	·
OCC1(CC2CC2)CCCN(c2nc(-c3ccccc3)no2)C1 (centres undefined)	-4.5	112.7%	i	6.4%
COC(=O)C1=C(C)Nc2nc3ccccc3n2C1c1ccc(OC)cc1 (centres undefined)	·	·	i	·
Cn1ncc2c(C(=O)NCCc3ccc(F)cc3)cc(-c3ccc(Cl)nc3)nc21	13.9	?	·	-19.1%
Cn1ncc2c(C(=O)NCc3ccc(F)cc3)cc(-c3ccc(Cl)nc3)nc21	-0.6	9.9%	79.4µM*	-16.6%
COCC(=O)N1CC[C@@H](CC(=O)O)[C@@H](CC2=NCCc3cc(OC)ccc32)C1	8.0	12.5%[87.6 µM]	?	2.4%[87.6 µM]
CC(C)N(Cc1ccccc1)Cc1nnc2cc(-c3nc(-c4ccccc4)no3)ccn12	10.4	96.2%	28.2µM*	-3.0%
CC(C)c1ccc(CC(=O)N2CCCc3ncc(C(=O)Nc4cccnc4)cc32)cc1	-21.6	1µM*	?	?
CCCNC(=O)CC(c1ccccc1OC)c1c[nH]c2c(CC)cccc12 (centres undefined)	-9.5	-9.3%	31.6µM*	0.7%
Cc1ccc(-n2nc(C)c([C@@H]3C=C[C@@H](NS(=O)(=O)c4cccs4)C3)c2C)cc1Cl	10.4	-10.9%	?	?
CN1Cc2cccn2CC1CNC(=O)c1cccs1 (centres undefined)	-5.1	-7.1%	20µM*	-5.9%
O=C1CCN(C(=O)c2cccs2)CCCC(C(=O)N2CCN(c3ccccn3)CC2)CCN1 (centres undefined)	1.2	28.8%	?	-4.1%
COc1cc2c(cc1OC)C(C[C@H]1CN(C(=O)Nc3cccc(Cl)c3)CC[C@H]1CC(=O)O)=NCC2	6.9	?	31.6µM*	3.2%
CNC(=O)[C@@H]1CN(C(=O)c2ccc(C)[nH]c2=O)C[C@H]1c1nc(COC)no1	1.3	-5.4%	25.1µM*	?
CN(C)CC(=O)Nc1ccc2n(c1=O)C[C@H]1C[C@@H]2CN(C(=O)c2ccc(-c3ccccc3)cc2)C1	-4.8	-0.4%	i	7.1%
CC(C)(C)c1nc(C(=O)NCCc2ccc(Cl)cc2)n2ccccc12	-5.0	-4.6%	?	0.4%
COc1ccccc1N1CCCc2ncc(C(=O)Nc3cccc(C(F)(F)F)c3)cc21	-0.1	10.8%[87.6 µM]	31.6µM*	2.7%[87.6 µM]
